Among the data in PubChem BioAssay are z-score values, retold here.

Assay [1] is described as follows: compound effects on lung adenocarcinoma cell viability – A549, calcein-AM fluorescence, 48 h, basal, profiling panel (AID 1162). To be noted: higher = more signal.
The nature of assay [2]: compound effects on differentiated 3T3-L1 adipocyte viability – cell-based, 3T3-L1 adipocytes, calcein-AM fluorescence, 48 h, basal, profiling panel (AID 1163). Particulars: 3T3-L1 adipocytes viability, higher = more signal.
Assay [3] can be described thus: compound effects on hepatocellular carcinoma cell viability – HepG2, calcein-AM fluorescence, 48 h, basal, profiling panel (AID 1164). To be noted: higher = more signal.
The nature of assay [4]: compound effects on multiple myeloma cell viability – MM1S, calcein-AM fluorescence, 48 h, basal, profiling panel (AID 1165).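 Note: viability of MM1S multiple myeloma cells under basal unstimulated conditions.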 To be noted: higher = more signal.
A short description of assay [5]: calcein-AM signal in unstimulated myeloma cells – cell-based, calcein-AM fluorescence, 48 h, PK04 Diversity Set, profiling panel (AID 1166).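 Note: cells grown under basal conditions without added stimulus.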 To be noted: RPMI8226 myeloma viability, higher = more signal.
Assay [6] can be described thus: JC-1 mitochondrial signal, unstimulated HepG2 cells – cell-based, JC-1 fluorescence, 24 h, 100 nL compound, profiling panel (AID 1167). To be noted: HepG2 mitochondrial potential, higher = more signal.
The nature of assay [7]: JC-1 mitochondrial signal, unstimulated adipocytes – cell-based, JC-1 fluorescence, 3T3-L1 adipocytes, 24 h, 100 nL compound, profiling panel (AID 1168). To be noted: JC-1 mitochondrial fluorescence, higher = more signal, called active from +8 up or from −8 down.
A short description of assay [8]: JC-1 mitochondrial signal, unstimulated myeloma cells – cell-based, JC-1 fluorescence, RPMI8226, 24 h, 100 nL compound, profiling panel (AID 1169). To be noted: JC-1 mitochondrial potential fluorescence, higher = more signal.
Assay [9] in a line: JC-1 mitochondrial signal, unstimulated MM1S myeloma – cell-based, JC-1 fluorescence, 24 h, 100 nL compound, profiling panel (AID 1170). To be noted: MM1S mitochondrial potential, higher = more signal.
Assay [10] can be described thus: resazurin metabolic signal in A549 cells – cell-based, resazurin fluorescence, 24 h, PK04 Diversity Set, profiling panel (AID 1171). Particulars: A549 viability, higher = more signal, called active from +8 up or from −8 down. In general terms: Alamar Blue is a resazurin reagent that responds to reducing activity.

Molecules are shown by their SMILES. Calls of active or inactive are those of the source.
Note: test concentration not given here.

With `CC(C)N1C(=O)[C@@]2(Cc3ccccc31)c1ccccc1C(=O)N(Cc1ccccc1)[C@H]2c1ccc(CO)cc1`, the z-score was -0.128 in assay [1]; 0.0609 in assay [2]; -0.112 in assay [3]; -0.436 in assay [4]; -0.617 in assay [5]; -0.0756 in assay [6]. The z-score in [7] is -0.0814 (inactive); in assay [8], 0.122; in assay [9] it was 0.687; in assay [10], 0.247 (inactive).
Consider `C=CCC(OC(C)=O)[C@@H]1[C@@H](N(Cc2ccc(-c3ccccc3)cc2)C(=O)Cc2ccc(OC)cc2)c2cc(OCCCO)ccc2N1C(=O)c1ccc2ccccc2c1` (stereo not given in full), for which the z-score is -0.186 in assay [1]; 0.407 in [2]; -0.437 in assay [3]; -1.12 in assay [4]; -0.807 in assay [5]; 1.87 in assay [6]. Moreover, the z-score in assay [7] is -0.81 (inactive); in [8], 1.08; in assay [9], 0.383; in [10], -0.0027 (inactive).
As to `O=C1NC(=O)C2C1C=CC(C(O)c1ccc(F)cc1)N2Nc1ccc(Cl)cc1Cl` (stereo not given), the z-score in assay [1] was -2.35; in [2], -0.275; in [3], -3.57; in [4] it was -2.88; in assay [5] it was -2.29; in assay [6], -3.47. The z-score in [7] was -0.472 (inactive); in [8], -0.0645; in [9], 0.174; in assay [10] it was -2.11 (inactive).
As to `COCCOC(=O)N1C(=O)[C@@]2(c3cc(C#CC4(O)CCCCCC4)ccc31)[C@H](C(N)=O)[C@H]1C(=O)O[C@H](c3ccccc3)[C@H](c3ccccc3)N1[C@@H]2c1ccc(OCCO)cc1`, the z-score in [1] was -0.502; in [2], -0.0582; in [3], -1.71; in assay [4], -2.99; in assay [5], -4.26; in [6], -1.97. The z-score in assay [7] is -0.69 (inactive); in assay [8], -1.29; in assay [9], -1.7; in [10] it was -1.54 (inactive).
`[N-]=[N+]=Nc1ccccc1C[C@]1(C(=O)N2CCCCC2)N=C(c2ccc(OCCCO)cc2)O[C@H]1c1ccccc1`: the z-score is -0.786 in [1]; 0.0946 in [2]; 0.014 in [3]; -3.29 in assay [4]; -4.3 in [5]; 0.839 in assay [6]. The z-score was 0.231 (inactive) in [7], -1.2 in assay [8], -2.15 in assay [9] and -0.676 (inactive) in assay [10].
On to `COCCCNC(=O)[C@@]1(CCC(=O)OC(C)(C)C)N=C(c2ccc(OCCCO)cc2)O[C@H]1c1ccccc1`, for which the z-score in assay [1] was 0.899; in assay [2] it was -0.0512; in [3], 0.317; in assay [4], 0.32; in assay [5], 0.678; in [6] it was 0.842. In addition, the z-score in assay [7] was 2.11 (inactive); in [8], 0.721; in assay [9], -1.08; in assay [10], -0.376 (inactive).
For `CC(C)C[C@@H]1NC(=O)[C@H]2C[C@@H](C(=O)O)[C@@H](c3cccc(OCCO)c3)N2C1=O`, the z-score was -0.218 in assay [1]; -0.234 in assay [2]; -0.072 in assay [3]; -1.36 in assay [4]; -0.0757 in assay [5]; 0.664 in assay [6]. Also, the z-score in [7] is -0.115 (inactive); in assay [8], -0.0946; in [9], -0.449; in [10], 0.668 (inactive).
For the compound `O=C1C2C=CC(C(O)C3CC=CCC3)N(Nc3ccc([N+](=O)[O-])cc3)C2C(=O)N1c1ccccc1` (stereo not given), the z-score in assay [1] is -0.562; in [2], 0.243; in [3], -1.55; in [4], 0.25; in assay [5], -0.738; in assay [6] it was -1.02. The z-score in assay [7] is -1.43 (inactive); in assay [8], -0.374; in assay [9], 0.000383; in [10], -0.383 (inactive).
Consider `CCCCC(=C=CC[C@@H](O)c1ccc(OCCO)cc1)CCO`, for which the z-score in assay [1] was 1.39; in assay [2] it was -0.0802; in assay [3], 0.016; in assay [4] it was -0.64; in assay [5], 0.796; in assay [6], 0.0677. The z-score in assay [7] is -0.214 (inactive); in assay [8] it was -0.0377; in assay [9], 1.03; in assay [10] it was 1.46 (inactive).
Take `CC(=O)NCCCC[C@@H]1NC(=O)[C@H]2C[C@@H](C(=O)O)[C@@H](c3cccc(OCCO)c3)N2C1=O`: the z-score in assay [1] is -0.103; in assay [2], -0.349; in [3], 0.276; in assay [4] it was 0.34; in [5] it was 0.928; in assay [6] it was 0.0103. Further, the z-score in [7] is -0.55 (inactive); in [8], -0.809; in assay [9], -0.401; in assay [10], 0.354 (inactive).
For the compound `COCCOC(=O)N1C(=O)[C@@]2(c3cc(C#CCNC(N)=O)ccc31)[C@H](c1ccc(O)cc1)N1[C@H](c3ccccc3)[C@H](c3ccccc3)OC(=O)[C@H]1[C@@H]2C(=O)N1CCc2cc(OC)c(OC)cc2C1`, the z-score was 0.571 in [1]; -0.065 in assay [2]; -0.281 in assay [3]; -0.72 in assay [4]; 0.542 in [5]; -1.82 in assay [6]. Further, the z-score in assay [7] is -0.338 (inactive); in assay [8], 0.0593; in assay [9] it was 0.583; in [10], 0.0875 (inactive).
On to `COc1cccc(C)c1NC(=O)O[C@H]1[C@H](OC(=O)Nc2ccc3c(c2)OCO3)[C@H](OC(=O)Nc2ccc3c(c2)OCO3)[C@@H](OC)O[C@@H]1CO`, for which the z-score in [1] is -0.934; in assay [2], 0.372; in assay [3] it was -0.997; in [4], -1.62; in assay [5], -1.82; in assay [6], -0.514. The z-score in [7] is 0.308 (inactive); in assay [8], -0.136; in [9] it was -0.724; in [10], -0.654 (inactive).
As for `Cc1c(NC(=O)/C(C#N)=C/C=C/c2ccc([N+](=O)[O-])cc2)c(=O)n(-c2ccccc2)n1C`, the z-score in [1] is 0.251; in assay [2] it was -0.141; in assay [3], -0.182; in [4], -1.02; in assay [5] it was -0.787; in assay [6], -1.19. The z-score in assay [7] was 0.0244 (inactive); in assay [8], -0.278; in assay [9], 0.096; in assay [10], 0.0981 (inactive).
